# Results reported in the supplement of paper PMC6555819.
# Key:
# Assay in all cases: PBM binding z-score (relative to random genomic background probes); higher = stronger binding; sequences stand for … in GC…GCGATTGACAGCGTAGAATGAAGG
# [1] = test system: FXR:RXRa (NR concentration 270 nM, RXRa partner concentration 90 nM)
# Procedure, shortened: (§1)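 Regression normalization was applied to scanned fluorescence from custom Agilent 4×180K protein-binding microarrays. Before scanning, arrays were incubated 1 h with ligand-free nuclear receptor dimers, and binding was detected with antibodies against each partner (one per run). Binding z-scores use the random background probes as reference.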
# [2] = test system: LXRa:RXRa (NR concentration 270 nM, RXRa partner concentration 90 nM)
# Procedure, shortened: as §1
# [3] = test system: LXRa homodimer (NR concentration 270 nM)
# Procedure, shortened: as §1
# [4] = test system: LXRb:RXRa (NR concentration 270 nM, RXRa partner concentration 90 nM)
# Procedure, shortened: as §1
# [5] = test system: LXRb homodimer (NR concentration 270 nM)
# Procedure, shortened: as §1
# [6] = test system: PPARa:RXRa (NR concentration 270 nM, RXRa partner concentration 90 nM)
# Procedure, shortened: as §1
# [7] = test system: PPARg:RXRa (NR concentration 180 nM, RXRa partner concentration 90 nM)
# Procedure, shortened: as §1
# [8] = test system: PPARg:RXRa 270nM:90nM, anti-RXR (NR concentration 270 nM, RXRa partner concentration 90 nM)
# Procedure, shortened: as §1
# [9] = test system: PPARg:RXRa 30nM:10nM, anti-RXR (NR concentration 30 nM, RXRa partner concentration 10 nM)
# Procedure, shortened: as §1
# [10] = test system: PPARg:RXRa 90nM:30nM, anti-RXR (NR concentration 90 nM, RXRa partner concentration 30 nM)
# Procedure, shortened: as §1
# [11] = test system: PPARg:RXRa DBDmut IVT, anti-RXR (DBD mutation: RXRa K156A/R161A, NR concentration 270 nM, RXRa partner concentration 90 nM)
# Procedure, shortened: as §1
# [12] = test system: PPARg:RXRa IVT, anti-PPARg (NR concentration 270 nM, RXRa partner concentration 90 nM)
# Procedure, shortened: as §1
# [13] = test system: PPARg DBDmut:RXRa IVT, anti-PPARg (DBD mutation: PPARg1 K132A/R137A, NR concentration 270 nM, RXRa partner concentration 90 nM)
# Procedure, shortened: as §1
# [14] = test system: PPARg DBDmut IVT, anti-PPARg (DBD mutation: PPARg1 K132A/R137A, NR concentration 270 nM)
# Procedure, shortened: as §1
# [15] = test system: PPARg homodimer (NR concentration 180 nM)
# Procedure, shortened: as §1
# [16] = test system: PXR:RXRa (NR concentration 270 nM, RXRa partner concentration 90 nM)
# Procedure, shortened: as §1
# [17] = test system: PXR homodimer (NR concentration 270 nM)
# Procedure, shortened: as §1
# [18] = test system: RARa:RXR (NR concentration 270 nM, RXRa partner concentration 90 nM)
# Procedure, shortened: as §1
# [19] = test system: RARa homodimer (NR concentration 270 nM)
# Procedure, shortened: as §1
# [20] = test system: RARb:RXRa (NR concentration 270 nM, RXRa partner concentration 90 nM)
# Procedure, shortened: as §1
Sequence,PBM binding z-score [1],PBM binding z-score [2],PBM binding z-score [3],PBM binding z-score [4],PBM binding z-score [5],PBM binding z-score [6],PBM binding z-score [7],PBM binding z-score [8],PBM binding z-score [9],PBM binding z-score [10],PBM binding z-score [11],PBM binding z-score [12],PBM binding z-score [13],PBM binding z-score [14],PBM binding z-score [15],PBM binding z-score [16],PBM binding z-score [17],PBM binding z-score [18],PBM binding z-score [19],PBM binding z-score [20]
CACACTAGGTCAAGGTCAAAGTCGGTTTGTGCCA,7.12,6.07,5.26,4.87,2.5,5.71,8.74,7.44,5.6,7.61,7.8,8.02,6.91,5.72,7.79,5.54,4.08,5.87,3.51,5.03
GGAACGAGGGCATTCGAGTTGATAGCCTGGCGAT,0.904,1.66,-0.751,0.0314,-0.65,1.42,0.665,0.992,-0.34,0.776,3.64,2.1,-0.256,-0.793,-0.188,4.04,1.57,1.58,-0.598,1.82
CCCGCTAGGTCAATGGTCAGCTAAAGCAGCTCGC,3.1,2.28,-0.0501,1.61,0.293,3.18,5.11,5.22,3.41,5.01,4.1,3.83,-0.504,-0.484,1.55,1.09,-0.582,1.91,-0.541,3.78
TCATATAGGTTATACAGGTGAAAGTCGGCATCTA,1.71,2.32,0.882,1.82,0.833,2.99,2.56,3.17,3.94,3.58,4.73,4.18,1.95,0.981,1.6,1.27,1.03,1.9,1.84,1.51
AATACAGGGTCACTAGGCCAGAGTTGGTACGAAT,6.05,4.87,0.807,3.75,0.616,5.99,8.38,6.63,3.71,5.85,4.05,5.77,1.25,0.486,2.23,3.38,0.712,4.44,0.618,4.29
CATACAGGGTCAGCTATGCCAGAGTAGGGACGGC,4.14,2.68,-0.0915,1.98,0.359,4.21,3.53,2.58,0.968,1.77,0.895,2.38,0.429,0.135,0.969,2.18,-0.0786,3.05,0.191,4.03
TAGCGTAGGTCATTCAGGGGCCAGTATAGAAAGC,4.91,4.31,0.816,3.43,1.24,4.19,1.8,2.55,0.626,1.6,0.864,1.61,0.591,0.134,2.48,3.08,0.138,4.5,0.404,3.99
CCTACTGGGCCAGAAAGGTCATTGATGCCGATAA,3.9,4.7,3.35,4.16,0.28,4.76,2.59,3.87,1.21,2.91,2.56,3.3,-0.848,-1.13,2.14,4.76,2.21,5.01,1.75,3.73
TCTTGTAGATAAAGCAGGTTAAGAAAGCCTGAGT,0.606,0.66,-0.172,0.585,-0.647,1.06,-0.166,1.54,2.82,2.17,1.9,0.689,-0.607,0.523,0.35,0.561,0.376,0.708,0.783,0.2
CCTTACCGGTCACGAGGTTATAGCACGACGAGCG,2.69,3.04,2,2,0.699,2.85,2.12,2.07,0.437,1.06,1.09,2.32,0.31,0.533,2.18,1.92,0.733,2.66,1.45,3.73
GCATATAGGTAATACAAGGTGTAAGTCCGATTGT,0.0456,-0.21,-0.0292,-0.487,-0.137,0.159,0.975,0.539,0.405,0.179,4.05,2.41,0.78,0.908,0.475,-0.257,-0.0468,0.0684,0.804,-0.269
ACAGACAGGTGTTGAAGGTAACTCAGGCTATCAT,-0.0696,-0.375,-0.136,-0.298,-0.389,-0.0786,0.432,-0.232,-0.26,-0.54,-0.116,-0.388,-0.275,0.107,-0.0576,-0.158,0.379,0.0742,-0.513,-0.084
ATATGTAGGTGACATCCGGGTCATTCAGGCTATG,2.96,2.62,0.319,2.21,0.147,5.01,6.79,5.7,2.91,5,7.69,8.07,4.09,3.49,3.11,3.52,2.13,3.62,-0.0147,2.14
TCATCTAGGTAAATGCTAGGTGAAAGTCCGATCT,0.554,0.411,0.0508,0.263,-0.0728,1.17,0.51,2.29,3.44,2.92,3.81,3.11,1.09,0.995,0.213,0.375,-0.263,0.578,-0.0135,0.219
